The list is not random: actives were taken first. Their share in the collection is about 19%.
TDP1 cell noCPT – qHTS for Inhibitors of human tyrosyl-DNA phosphodiesterase 1 (TDP1): qHTS in cells in absence of CPT. DT40 Tdp1-/- hTDP1 cells, no CPT, ATP luminescence, 48 h. Potency, µM (series often up to 46.2 µM), most hits filed as inhibitors. actives 15% (n = 420,000). AID 686978, 2013; note: nearly all actives have a fitted effect of over 55% in size
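A cellular qHTS used chicken DT40 cells lacking endogenous Tdp1 but carrying stably transfected human TDP1. Compounds were applied without camptothecin, and cell growth kinetics were judged by ATP-dependent luminescence after ≥48 hr.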
DT40 TDP1 CPT – growth inhibition of DT40 Tdp1-/-;hTDP1 cells with camptothecin (screen for TDP1 inhibitors); chicken DT40 Tdp1-/-;hTDP1 cells + 20 nM CPT, ATP luminescence, 48 h; actives 12% (n = 420,000); Potency, µM (highest dose often 46.2 µM), hits mostly inhibitors; AID 686979; note: nearly all actives have a fitted effect of over 55% in size
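Cell growth measured by CellTiter-Glo luminescence after a minimum 48 h, 37 C compound exposure with 20 nM CPT in Tdp1-knockout DT40 cells stably expressing hTDP1, seeded 400/well; qHTS titration format.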
HT1080 IDH1KD tx – kills HT-1080 cells with IDH1 knockdown. HT-1080 IDH1 knockdown viability, ATP luminescence, 48 h. Potency, µM (titrated, usually from 46.1 µM), hits mostly cytotoxic. actives 2% (n = 360,000). AID 686971
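After a 2 h attachment period, IDH1KD HT-1080 cells took pin-transferred compound for 48 h at 37 °C; ATP-based luminescence after 10 min room-temperature reagent incubation reported viability.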
IL-1B inflam inh – blocks inflammasome-driven IL-1 beta release | THP-1 LPS/ATP IL-1B secretion, AlphaLISA, 16 h; hits give low values | activity change, % at 57.5 µM | actives 4.7% (n = 360,000); in the data active = activity change below about -50%; inconclusive = mostly about -30% to -49%
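THP-1 cells pretreated 1 hr with compounds (up to 57.5 uM final), then stimulated with LPS (250 ng/mL final) plus ATP (1.25 mM final); secreted IL-1B measured by AlphaLISA after 16 hr, decreased signal indicating inhibition.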
HT1080-NT tox – kills 2HG-producing HT-1080-NT fibrosarcoma cells; Potency, µM (top dose mostly 46.1 µM), usual class: cytotoxic; HT-1080-NT fibrosarcoma viability, CellTiter-Glo ATP luminescence, 48 h; actives 1.6% (n = 360,000);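 note: NT is the 2HG producing partner of a matched IDH1 knockdown line; nearly all actives have a fitted effect of over 55% in size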
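HT-1080-NT fibrosarcoma cells (2HG-overproducing), 750 cells/well in RPMI with 5% FBS, dosed after 2 h and incubated 48 h at 37C. CellTiter-Glo luminescence normalized to DMSO and no-cell wells; concentration-response curves fitted and classed.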
Large screens that a line does not name were inactive. Unless noted, calls come from the whole dose curve; as a rule, active = well fitted curve in the direction sought with a large enough effect; inconclusive = small, poorly fitted or top-dose-only effect, or another doubt; inactive = no such curve, though single readings can be large; an effect the other way counts as inactive or inconclusive.

c1ccc(CN2CCC3(CCCc4ccccc43)CC2)cc1	TDP1 cell noCPT 16.4µM, DT40 TDP1 CPT inconclusive, HT1080 IDH1KD tx 16.4µM, HT1080-NT tox inconclusive
CN1CCCN(C(=O)/C=C/c2ccc(Cl)cc2Cl)CC1	TDP1 cell noCPT inconclusive, DT40 TDP1 CPT inconclusive
Cc1cccc(C)c1-c1ccc(CN2C(CC(C)C)C(=O)N(Cc3cn(CC4CCCCC4)nn3)CCS2(=O)=O)cc1 (configuration not stated)	TDP1 cell noCPT 23µM, DT40 TDP1 CPT inconclusive, HT1080 IDH1KD tx inconclusive, HT1080-NT tox inconclusive
Cc1ccc(N2C(=O)NC(NS(=O)(=O)c3ccc(Cl)cc3)(C(F)(F)F)C2=O)cc1C (configuration not stated)	none (no result: HT1080 IDH1KD tx, IL-1B inflam inh, HT1080-NT tox)
CCCCOC(=O)C(C#N)c1nc2ccccc2nc1N1CCOCC1 (configuration not stated)	TDP1 cell noCPT inconclusive, DT40 TDP1 CPT inconclusive, IL-1B inflam inh inconclusive
CCCCC(=O)N(C)c1c(CC)nc2c(OCC(=O)C(C)(C)C)cccn12	none
N=C1C(c2ccccc2)=C(O)CN1CCO	none
O=C(CN1CCCN(S(=O)(=O)c2ccc(Br)cc2)CC1)Nc1cccc(C(F)(F)F)c1	TDP1 cell noCPT 12µM, DT40 TDP1 CPT 21µM (no result: HT1080 IDH1KD tx, IL-1B inflam inh, HT1080-NT tox)
CCN(CC(=O)Nc1c(F)cccc1F)C(=O)c1cccc(S(=O)(=O)N2CCCc3ccccc32)c1	TDP1 cell noCPT 16µM, DT40 TDP1 CPT inconclusive
COc1ccc(/C=N/NC(=S)Nc2ccccc2)cc1COc1cccc(C)c1C	TDP1 cell noCPT inconclusive, DT40 TDP1 CPT inconclusive
O=c1[nH]nc(CNc2ccc(Cl)cc2Cl)c2ccccc12	TDP1 cell noCPT inconclusive, DT40 TDP1 CPT inconclusive, HT1080 IDH1KD tx inconclusive
Cc1ccc2[nH]c(=O)c(CN(Cc3ccco3)S(=O)(=O)c3c(C)ccc4nsnc34)cc2c1	TDP1 cell noCPT inconclusive, DT40 TDP1 CPT inconclusive, IL-1B inflam inh -58.3
CCOc1ccc(C2C=C(c3ccccc3)Nc3nnnn32)cc1 (configuration not stated)	TDP1 cell noCPT inconclusive
S=C1Cc2ccccc2C(c2ccc(Cl)cc2)N1 (configuration not stated)	TDP1 cell noCPT 23.1µM, DT40 TDP1 CPT inconclusive
O=C(NCCNc1ccc([N+](=O)[O-])cc1C(F)(F)F)c1ccccc1	TDP1 cell noCPT inconclusive, DT40 TDP1 CPT inconclusive
O=C(NCCCCc1ccccc1)Nc1ccc(F)cc1F	DT40 TDP1 CPT inconclusive
CC(C)[C@H](NC(=O)c1ccccc1)C(=O)OCC(=O)/C=C1/N(C)c2ccccc2C1(C)C	TDP1 cell noCPT 8.2µM, DT40 TDP1 CPT 10µM
CCCn1c(=N)n(CC(O)c2ccco2)c2ccccc21 (configuration not stated)	TDP1 cell noCPT inconclusive, DT40 TDP1 CPT inconclusive
COc1ccc(CN2C(=O)c3ccccc3C(/C=N/OCc3ccc(Cl)cc3)C2=O)cc1 (configuration not stated)	TDP1 cell noCPT 12µM, DT40 TDP1 CPT 13µM, HT1080 IDH1KD tx inconclusive
COc1ccccc1-c1cc2c(c(OC)c1)OCCN(C(=O)Cn1nc(-c3ccccc3)c3ccccc3c1=O)C2	none (no result: HT1080 IDH1KD tx, IL-1B inflam inh, HT1080-NT tox)
CN(C)c1ncc2nc(-c3cc(F)cc(F)c3)c(=O)n(Cc3cccs3)c2n1	TDP1 cell noCPT inconclusive (no result: HT1080 IDH1KD tx, IL-1B inflam inh, HT1080-NT tox)
O=C(NC1CCCCCC1)C1CCC(CNS(=O)(=O)c2cccc3cccnc23)CC1 (configuration not stated)	none (no result: HT1080 IDH1KD tx, IL-1B inflam inh, HT1080-NT tox)
Cc1ccc2c(c1)c1c(c(=O)n(-c3ccccc3C)c(=O)n1CC(=O)NCc1ccccc1)n2C	TDP1 cell noCPT 18µM, DT40 TDP1 CPT inconclusive (no result: HT1080 IDH1KD tx, IL-1B inflam inh, HT1080-NT tox)
O=C(CS(=O)(=O)c1cn(CC(=O)N2CCCC2)c2ccccc12)Nc1ccccc1F	none
Cc1ccc(C(=O)NNC(=O)CSc2nc(N)cc(N)n2)cc1	DT40 TDP1 CPT inconclusive
CCN(CC(=O)Nc1ccccc1C(F)(F)F)C(=O)c1ccc(-n2nc(C)c(CCC(=O)OC)c2C)cc1	TDP1 cell noCPT 20.6µM, DT40 TDP1 CPT inconclusive
CC(C)(C)c1ccc(OCC(O)CN2CCN(C(=O)c3ccccc3)CC2)cc1 (configuration not stated)	TDP1 cell noCPT 21µM, DT40 TDP1 CPT 16µM
N#C/C(=C\c1cc(Cl)cc(Cl)c1)c1cccnc1	none (no result: HT1080 IDH1KD tx, IL-1B inflam inh, HT1080-NT tox)
O=C(N/N=C/c1ccc(Cl)cc1)c1ccc2c(c1)OCO2	TDP1 cell noCPT 13µM, DT40 TDP1 CPT inconclusive, HT1080 IDH1KD tx inconclusive, HT1080-NT tox inconclusive
O=C(Nc1ccc2ccccc2c1)C(C1CC1)n1c(=O)c(-c2cc3ccccc3[nH]2)nc2ccccc21 (configuration not stated)	TDP1 cell noCPT inconclusive, DT40 TDP1 CPT inconclusive, HT1080 IDH1KD tx inconclusive, HT1080-NT tox inconclusive
COc1ccc2c(Cl)c(C(=O)N/N=C/c3ccc4c(c3)OCO4)sc2c1	TDP1 cell noCPT inconclusive, DT40 TDP1 CPT inconclusive
CN(Cc1cccc(Cl)c1Cl)C(=O)c1ccccc1SCC(=O)N1CCCC1	TDP1 cell noCPT 13µM, DT40 TDP1 CPT 12µM, HT1080-NT tox inconclusive
Cc1ccc(NC(=O)/C(=C\c2cccc([N+](=O)[O-])c2)NC(=O)c2cccs2)cc1	none
CCN1C(=O)c2ccccc2S(=O)c2ccc(C(=O)NCc3ccc(OC)cc3)cc21 (configuration not stated)	TDP1 cell noCPT inconclusive, DT40 TDP1 CPT inconclusive
Cc1n(Cc2ccccc2)c2cc([N+](=O)[O-])ccc2[n+]1Cc1ccccc1	TDP1 cell noCPT 21µM, DT40 TDP1 CPT inconclusive
Cc1ccc2oc(-c3ccc(NC(=O)c4ccc5c(c4)OCO5)cc3)nc2c1	TDP1 cell noCPT inconclusive, DT40 TDP1 CPT inconclusive
COc1ccccc1CNc1nc(NC(C)C)nc2cc(-c3ccccc3)sc12	TDP1 cell noCPT 4.1µM, DT40 TDP1 CPT 2.6µM, HT1080 IDH1KD tx inconclusive, IL-1B inflam inh -115, HT1080-NT tox inconclusive
O=c1[nH]c2ccc(Cl)cc2c(-c2ccccc2)c1SC(=S)N1CCOCC1	TDP1 cell noCPT inconclusive, DT40 TDP1 CPT inconclusive, HT1080 IDH1KD tx inconclusive, IL-1B inflam inh inconclusive, HT1080-NT tox 16µM
Cc1ccc(C(=O)NNc2ncnc3c2cnn3C)cc1	none
C=CCN1C(=S)CC(c2ccccc2)=Nc2ccccc21	none
COc1ccc(CCNc2c(C=O)c(=O)[nH]c3ccccc23)cc1OC	none
COc1ccc(NC(=O)c2c3c(nc4ccccc24)CCN(Cc2ccccc2)C3)c(OC)c1	TDP1 cell noCPT inconclusive, DT40 TDP1 CPT 16µM
CCCCn1c2c(c(=O)n(C)c1=O)C(c1ccc(OC)cc1)N1CCCCCC1=N2 (configuration not stated)	DT40 TDP1 CPT inconclusive
O=C1N(Cc2cccc(Cl)c2)C[C@@H]2C[C@@H](c3ccc4nonc4c3)N3CCC[C@@]123	TDP1 cell noCPT 18.4µM, DT40 TDP1 CPT inconclusive
CCc1c(C)nc2ncnn2c1Nc1ccccc1C	TDP1 cell noCPT inconclusive, DT40 TDP1 CPT inconclusive
COc1ccc(CN(Cc2ccco2)C(=O)COc2ccc(Cl)cc2C)cc1	TDP1 cell noCPT 21µM, DT40 TDP1 CPT inconclusive (no result: HT1080 IDH1KD tx, IL-1B inflam inh, HT1080-NT tox)
COc1cc(C2NC(=O)NC(C)=C2C(C)=O)ccc1O (configuration not stated)	none
CC1CCCCC1NC(=O)CCNS(=O)(=O)c1ccc(Cl)cc1 (configuration not stated)	DT40 TDP1 CPT inconclusive
CCOc1ccccc1NC(=S)NCc1ccccc1	TDP1 cell noCPT inconclusive, DT40 TDP1 CPT 10µM, HT1080-NT tox inconclusive
O=C(Nc1nnc(-c2ccco2)o1)c1ccc(Cl)s1	TDP1 cell noCPT 16µM, DT40 TDP1 CPT 21µM, HT1080 IDH1KD tx inconclusive
Cc1ccc(C(=O)NCC(=O)NCC(=O)OCc2ccc(Oc3ccc([N+](=O)[O-])cc3)cc2)cc1	TDP1 cell noCPT 21µM, DT40 TDP1 CPT inconclusive
